Test results taken from PubChem BioAssay (NCI).
Compounds without any hit were thinned out: in the full panel of roughly 83,000, 20% have a hit.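 Testing used 96-well plates and a 48-hour single-concentration exposure. Example: -40 means 40% of the starting cells died.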 Activity calls are given as the source filed them. How the source made its calls: active means growth percent below 10; inactive means the rest.

Key:
Test in all cases: NCI-60 one-dose screen, 48 h (100 = growth as untreated, 0 = no growth, -100 = all killed)
Settings in all cases: 10 µM unless noted
[1] = test system: SK-MEL-2 melanoma
[2] = test system: EKVX NSCLC
[3] = test system: SN12C renal
[4] = test system: UO-31 renal
[5] = test system: TK-10 renal
[6] = test system: ACHN renal
[7] = test system: CAKI-1 renal
[8] = test system: A498 renal
[9] = test system: CCRF-CEM leukemia
[10] = test system: MOLT-4 leukemia
[11] = test system: SR leukemia
[12] = test system: OVCAR-8 ovarian
[13] = test system: OVCAR-5 ovarian
[14] = test system: OVCAR-4 ovarian
[15] = test system: SK-OV-3 ovarian
[16] = test system: IGROV1 ovarian
[17] = test system: OVCAR-3 ovarian
[18] = test system: HS 578T breast
[19] = test system: NCI/ADR-RES ovarian

Measured: growth

CCc1cccc2c1S/C(=C/c1ccc(Cl)cc1)C2=O
inactive: [1] 105% | [2] 95% | [3] 90.5% | [4] 70.7% | [5] 170% | [6] 91.3% | [7] 87.3% | [8] 113% | [9] 98% | [10] 88.8% | [11] 79% | [12] 101% | [13] 100% | [14] 93.5% | [15] 85.7% | [16] 65.6% | [17] 104% | [18] 88% | [19] 101%

COc1ccc(S(=O)(=O)n2c3ccccc3n3ncc(-c4nnc(C)o4)c23)cc1
active: [8] -8.11% | [17] 0.366% | [19] -25.1%
inactive: [1] 67% | [2] 31.7% | [3] 38.3% | [4] 44.8% | [5] 76.1% | [6] 45.7% | [7] 32.1% | [9] 11.7% | [10] 24.1% | [11] 24.7% | [12] 45% | [13] 30.6% | [14] 81.6% | [15] 54.4% | [16] 34.4% | [18] 27%

COc1cc(C2CC(c3ccc(SC)cc3)=NN2C(C)=O)cc(OC)c1OC (centres undefined)
inactive: [1] 65.5% | [2] 74.5% | [3] 91.4% | [4] 71.2% | [5] 86.2% | [6] 89.3% | [7] 65.5% | [8] 68.1% | [9] 52.9% | [10] 43.2% | [11] 33.8% | [12] 80.3% | [13] 100% | [14] 93.8% | [15] 89% | [16] 53.8% | [17] 21.7% | [18] 79.7% | [19] 24.4%

Cc1ccc2sc3c(NCCCN)nc4ccccc4c3c(=O)c2c1
inactive: [1] 107% | [2] 82.7% | [3] 69.2% | [4] 47.1% | [5] 85.2% | [6] 20.6% | [8] 44.6% | [12] 38.3% | [13] 85.8% | [14] 28% | [15] 90.2% | [16] 65.7% | [18] 59.8% | [19] 39.4%
active: [7] -6.43% | [9] 5.2% | [10] -30.6% | [11] -31.8% | [17] 2.61%

Cn1cc(-c2cc3ncnc(Nc4ccc(CC(=O)Nc5cc(C(C)(C)C)nn5C)cc4)c3s2)cn1
inactive: [1] 22.3% | [2] 84.6% | [3] 26.4% | [4] 28.8% | [5] 56.5% | [6] 25.9% | [7] 19.3% | [9] 13.7% | [10] 16.7% | [12] 35.9% | [13] 102% | [14] 28.1% | [15] 29.3% | [16] 28.9% | [17] 61.4% | [18] 32.3% | [19] 101%
active: [8] -7.97% | [11] 8.15%

CCCCCCCCCCCCCCCCCC1OCC(COC(=O)O[C@]2(CC)C(=O)OCc3c2cc2n(c3=O)Cc3cc4ccccc4nc3-2)O1 (some centres undefined)
active: [11] 8.38%
inactive: [1] 116% | [2] 92.4% | [3] 49% | [4] 73.1% | [5] 95.5% | [6] 62.9% | [7] 65.7% | [8] 88.6% | [9] 29.2% | [10] 43.3% | [12] 70.2% | [13] 95.6% | [14] 100% | [15] 83.9% | [16] 81.5% | [17] 94.5% | [18] 99.5% | [19] 66.6%

CS(=O)(=O)Nc1cc(-c2ccc3ncnc(Nc4cccc(Cl)c4F)c3c2)cnc1Cl
active: [8] -32.5% | [16] -8.72% | [18] -3.32%
inactive: [1] 28.4% | [2] 44.7% | [3] 37.4% | [4] 28.8% | [5] 34.8% | [6] 66.5% | [7] 19.8% | [9] 30.4% | [10] 27.3% | [11] 43.5% | [12] 60.8% | [13] 38.3% | [14] 77.2% | [15] 30.5% | [17] 25% | [19] 86.9%

CCN(CC)CCNc1nc2ccccc2c2c(=O)c3cc(Cl)ccc3sc12
inactive: [1] 89% | [2] 74.9% | [3] 66.7% | [4] 43.7% | [5] 80.1% | [6] 47.6% | [7] 22.6% | [10] 25.1% | [12] 64.4% | [13] 81.6% | [14] 46.5% | [15] 54% | [16] 56.1% | [17] 51.3% | [18] 67.6% | [19] 27.1%
active: [8] -7.91% | [9] 7.05% | [11] -2.52%

COc1ccc2nc(NC(=O)c3cccnc3Nc3ccc(S(N)(=O)=O)cc3)sc2c1
inactive: [1] 103% | [2] 92% | [3] 110% | [4] 126% | [5] 99% | [6] 90% | [7] 76.1% | [8] 93.5% | [9] 59.3% | [10] 63.3% | [11] 59.6% | [12] 97.1% | [13] 102% | [14] 81.7% | [15] 116% | [16] 134% | [17] 98.9% | [18] 96.7% | [19] 104%

CCOC(=O)C1=C(N)Oc2c(sc3c(C)cccc23)C1c1ccc(F)cc1 (centres undefined)
inactive: [1] 42.5% | [2] 44.9% | [3] 30.5% | [4] 40.7% | [5] 76% | [6] 30.7% | [10] 10.2% | [12] 19% | [13] 27.9% | [14] 42.7% | [15] 60% | [16] 16.9% | [18] 13.6%
active: [7] 2.3% | [8] -5.94% | [9] 4.35% | [11] 5.82% | [17] -32.9% | [19] 6.4%

O=c1c2cccc(Cl)c2sc2c(NCCCNCCO)nc3ccccc3c12
inactive: [1] 104% | [2] 53.9% | [3] 39.1% | [4] 12.5% | [5] 39.1% | [6] 10.3% | [8] 10.8% | [12] 27% | [13] 62.5% | [14] 11.1% | [15] 53.2% | [16] 15.3% | [18] 20.3% | [19] 38.4%
active: [7] -46.9% | [9] -14.6% | [10] -40.3% | [11] -51.2% | [17] -7.4%

CCc1cccc2c3c(sc12)C(c1ccc(Cl)cc1)C(C#N)=C(N)O3 (centres undefined)
active: [7] 3.05% | [9] 5.24% | [17] 2.19% | [18] 4.92%
inactive: [1] 40.2% | [2] 48.2% | [3] 38.3% | [4] 38.2% | [5] 69% | [6] 33.7% | [8] 10.8% | [10] 12.2% | [11] 13.6% | [12] 29.4% | [13] 24.6% | [14] 75.2% | [15] 58.3% | [16] 30.2% | [19] 19.2%

Cc1cccc(NC2=C(Cl)C(=O)c3nc(C)ccc3C2=O)c1
active: [1] -9.34% | [3] -71.2% | [4] -93.3% | [6] -98.3% | [7] -33.1% | [9] 3.19% | [10] -22.1% | [11] 1.13% | [12] 6.03% | [13] -43% | [14] -97.5% | [16] -54.1% | [17] -31.8% | [18] -16.5%
inactive: [2] 75.7% | [5] 123% | [8] 42.1% | [15] 74.5% | [19] 13.8%

O=C(Nc1ccc(Cl)cc1F)c1ccccc1O
inactive: [2] 66.2% | [3] 13.7% | [5] 56.6% | [6] 34.2% | [7] 35.8% | [9] 53.2% | [10] 29.7% | [11] 15.8% | [12] 44.8% | [13] 71.1% | [14] 54.6% | [15] 42.3% | [16] 20.5% | [17] 30.9% | [18] 41.6% | [19] 34.5%
active: [1] 2.56% | [4] 9.45% | [8] -21.8%

CCc1cccc2c3c(sc12)C(c1ccc(F)cc1)C(C#N)=C(N)O3 (centres undefined)
inactive: [1] 57% | [2] 51% | [3] 32.7% | [4] 48.9% | [5] 77.8% | [6] 30.1% | [7] 14.5% | [9] 15.1% | [10] 17.3% | [11] 27.3% | [12] 32.9% | [13] 32.6% | [14] 60.4% | [15] 78.5% | [16] 31.1% | [17] 10.9% | [18] 26.7% | [19] 14%
active: [8] 7.3%

CCCCCCn1c(-c2ccc(C(=O)O/N=C(\N)c3ccc4ccccc4c3)cc2)nc(-c2ccccc2)c1-c1ccccc1
inactive: [1] 88.6% | [2] 18% | [3] 45.6% | [5] 47.4% | [7] 33.9% | [8] 51.4% | [9] 18.5% | [10] 41.2% | [12] 64.6% | [13] 71.6% | [14] 56.8% | [15] 91% | [17] 74.8% | [18] 46.8%
active: [4] -85.4% | [6] 0.0407% | [11] -37.7% | [16] -48.3% | [19] 3.92%
